Results published in PubChem BioAssay (Tox21).
The source made the active and inactive calls. Entries that show only a call come without a potency. Unless noted, the call rests on the fitted dose curve; in most records, active means well fitted curve in the direction sought with a large enough effect in the repeat runs; inconclusive means weak or mixed curves; inactive means no such curve, though single readings can be large; an effect the other way counts as inactive or inconclusive.

Key:
[1] = qHTS assay to identify small molecule antagonists of the thyroid receptor (TR) signaling pathway - cell viability counter screen (AID 743064); further: nearly all actives have a fitted effect of over 50% in size; further: potency means the concentration at half of the fitted maximal effect
In short: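 Plate GH3.TRE-Luc cells; incubate 4 h at 37 °C; add compound, then T3 to 1 nM final; incubate 23.5 h; add CellTiter-Fluor; incubate 30 min at 37 °C, 5% CO2; read fluorescence.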

[2] = tested on: thyroid hormone receptor (rat, GH3 cells); assay: qHTS assay to identify small molecule agonists of the thyroid receptor (TR) signaling pathway (AID 743066; calls by dose curve)
[3] = molecular target: Estrogen receptor (Homo sapiens) (UniProt P03372); assay: qHTS assay to identify small molecule antagonists of the estrogen receptor alpha (ER-alpha) signaling pathway (AID 743069; active means well fitted curve in the direction sought with a large enough effect in the signal ratio in the repeat runs, not every such curve was filed as active; inconclusive means weak or mixed curves, or effect the other way; inactive means no such curve, though single readings can be large or run the other way; the % refers to the signal ratio; further: potency means the concentration at half of the fitted maximal effect)
Estrogen receptor (Homo sapiens), sequence (P03372 whole entry, looked up): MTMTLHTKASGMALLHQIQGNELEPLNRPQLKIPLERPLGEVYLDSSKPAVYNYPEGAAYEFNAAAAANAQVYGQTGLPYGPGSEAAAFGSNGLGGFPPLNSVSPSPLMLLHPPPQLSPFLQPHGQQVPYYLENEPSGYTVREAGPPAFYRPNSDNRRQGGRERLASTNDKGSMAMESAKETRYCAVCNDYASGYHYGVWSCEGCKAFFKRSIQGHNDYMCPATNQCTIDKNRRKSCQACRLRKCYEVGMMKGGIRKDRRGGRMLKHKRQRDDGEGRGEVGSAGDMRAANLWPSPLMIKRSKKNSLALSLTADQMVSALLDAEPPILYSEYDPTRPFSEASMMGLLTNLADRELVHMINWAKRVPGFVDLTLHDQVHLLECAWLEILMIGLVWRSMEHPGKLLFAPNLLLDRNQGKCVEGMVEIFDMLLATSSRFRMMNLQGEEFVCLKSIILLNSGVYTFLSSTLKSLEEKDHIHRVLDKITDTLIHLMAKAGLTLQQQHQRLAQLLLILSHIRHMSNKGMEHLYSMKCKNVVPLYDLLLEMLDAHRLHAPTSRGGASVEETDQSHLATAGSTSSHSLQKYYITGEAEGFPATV
In short: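 Estradiol-stimulated ER-alpha-UAS-bla HEK293 cells, 18 hr compound exposure at 37C. LiveBLAzer B/G substrate, 2 hr RT, fluorescence read.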

[4] = qHTS assay to identify small molecule antagonists of the estrogen receptor alpha (ER-alpha) signaling pathway - cell viability counter screen (AID 743074; calls by dose curve;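 further: HEK293 cells carrying ER-alpha-UAS-bla reporter stimulated with 17beta-estradiol; nearly all actives have a fitted effect of over 45% in size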)
[5] = molecular target: Estrogen receptor (Homo sapiens) (UniProt P03372); assay: qHTS assay to identify small molecule agonists of the estrogen receptor alpha (ER-alpha) signaling pathway (AID 743075; calls by dose curve;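 further: HEK293 GripTite cells with ER-alpha and UAS-driven beta-lactamase reporter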; further: potency means the concentration at half of the fitted maximal effect)
[6] = molecular target: Estrogen receptor (Homo sapiens) (UniProt P03372); assay: qHTS assay to identify small molecule agonists of the estrogen receptor alpha (ER-alpha) signaling pathway using the BG1 cell line (AID 743079); conditions: BG1Luc4E2 cells, ERE-luciferase agonist, 22 h; activation: at 70.3 µM (top of the series); further: nearly all actives have a fitted effect of over 20% in size; further: potency means the concentration at half of the fitted maximal effect
[7] = qHTS assay to identify small molecule antagonists of the estrogen receptor alpha (ER-alpha) signaling pathway using the BG1 cell line (AID 743080; calls by dose curve;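 further: BG1 cells stimulated with 17beta-estradiol alongside compound; nearly all actives have a fitted effect of over 25% in size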)
In short: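 Luminescence from a 4×ERE-luciferase reporter in BG1-Luc-4E2 cells served as read-out. Cells, pre-cultured 5 days in stripped-serum phenol-red-free medium, were exposed to compound with 17beta-estradiol co-stimulation for 21.5 h at 37 C.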

[8] = qHTS assay to identify small molecule antagonists of the estrogen receptor alpha (ER-alpha) signaling pathway using the BG1 cell line - cell viability counter screen (AID 743081);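 further: compound given together with 17beta-estradiol as the ER stimulus; nearly all actives have a fitted effect of over 45% in size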
Aromatase (Homo sapiens) = Aromatase (Homo sapiens) (UniProt P11511); assay: qHTS assay to identify aromatase inhibitors (AID 743083); further: nearly all actives have a fitted effect of over 55% in size; further: potency means the concentration at half of the fitted maximal effect
Aromatase (Homo sapiens), sequence (P11511 whole entry, looked up): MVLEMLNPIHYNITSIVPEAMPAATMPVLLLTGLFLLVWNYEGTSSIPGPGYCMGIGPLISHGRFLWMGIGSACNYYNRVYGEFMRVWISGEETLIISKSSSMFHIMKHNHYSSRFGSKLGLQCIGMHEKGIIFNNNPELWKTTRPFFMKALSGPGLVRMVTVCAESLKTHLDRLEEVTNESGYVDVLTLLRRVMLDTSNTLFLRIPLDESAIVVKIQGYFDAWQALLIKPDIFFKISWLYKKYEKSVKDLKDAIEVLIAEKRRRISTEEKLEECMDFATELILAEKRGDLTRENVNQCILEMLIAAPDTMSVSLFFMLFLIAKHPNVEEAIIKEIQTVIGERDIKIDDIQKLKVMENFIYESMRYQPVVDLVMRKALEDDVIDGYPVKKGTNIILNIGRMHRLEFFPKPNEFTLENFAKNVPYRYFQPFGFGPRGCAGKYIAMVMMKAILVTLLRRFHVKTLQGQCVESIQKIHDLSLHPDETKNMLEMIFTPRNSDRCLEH

[9] = qHTS assay to identify aromatase inhibitors - cell viability counter screen (AID 743084);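 further: cells stimulated with testosterone during compound exposure; nearly all actives have a fitted effect of over 55% in size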; further: potency means the concentration at half of the fitted maximal effect
[10] = molecular target: Aryl hydrocarbon receptor (Homo sapiens) (UniProt P35869); assay: qHTS assay to identify small molecule that activate the aryl hydrocarbon receptor (AhR) signaling pathway (AID 743085); further: nearly all actives have a fitted effect of over 15% in size; further: potency means the concentration at half of the fitted maximal effect;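 on activation: HG2L7.5c1 human HepG2 liver cells with stably integrated DRE-driven firefly reporter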
Aryl hydrocarbon receptor (Homo sapiens), sequence (P35869 whole entry, looked up): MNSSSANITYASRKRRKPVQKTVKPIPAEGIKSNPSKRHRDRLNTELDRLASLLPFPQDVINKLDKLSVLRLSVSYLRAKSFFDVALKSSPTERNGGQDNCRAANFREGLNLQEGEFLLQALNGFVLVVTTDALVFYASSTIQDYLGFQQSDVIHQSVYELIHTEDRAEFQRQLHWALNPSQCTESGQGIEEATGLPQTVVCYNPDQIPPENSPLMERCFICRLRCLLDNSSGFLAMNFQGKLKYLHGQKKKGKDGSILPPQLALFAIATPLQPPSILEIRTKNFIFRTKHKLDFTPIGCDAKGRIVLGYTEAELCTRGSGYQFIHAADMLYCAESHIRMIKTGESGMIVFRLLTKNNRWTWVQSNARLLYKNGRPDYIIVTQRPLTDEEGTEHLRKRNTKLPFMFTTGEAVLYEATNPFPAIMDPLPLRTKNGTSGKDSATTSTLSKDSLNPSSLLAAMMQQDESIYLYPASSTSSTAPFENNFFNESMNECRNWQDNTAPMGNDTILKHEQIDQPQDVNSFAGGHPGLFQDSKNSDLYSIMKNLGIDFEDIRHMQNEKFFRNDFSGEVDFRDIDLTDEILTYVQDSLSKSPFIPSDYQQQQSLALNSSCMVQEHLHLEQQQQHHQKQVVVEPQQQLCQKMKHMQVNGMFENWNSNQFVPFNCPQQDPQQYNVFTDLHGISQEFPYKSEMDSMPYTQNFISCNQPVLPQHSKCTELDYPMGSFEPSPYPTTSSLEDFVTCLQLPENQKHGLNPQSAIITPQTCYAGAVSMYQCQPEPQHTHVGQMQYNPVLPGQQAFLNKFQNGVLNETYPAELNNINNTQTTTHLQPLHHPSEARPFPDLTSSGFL
In short: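 Steps: seed HepG2-AhR-luc cells; allow 5 h at 37C; pin-transfer test compound or vehicle; incubate 24 h at 37C; add viability dye (30 min, 37C) and read fluorescence; add luciferase substrate (30 min, RT) and read luminescence.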

[11] = qHTS assay to identify small molecule that activate the aryl hydrocarbon receptor (AhR) signaling pathway - cell viability counter screen (AID 743086); further: nearly all actives have a fitted effect of over 45% in size; further: potency means the concentration at half of the fitted maximal effect
In short: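 HepG2-AhR-luc (HG2L7.5c1) cells, 4000/well, were preincubated 5 h at 37C, exposed to compound in qHTS format for 24 hr at 37C, then given CellTiter-Fluor for 30 min; viability was read as fluorescence in the reporter wells.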

[12] = molecular target: Peroxisome proliferator-activated receptor gamma (Homo sapiens) (UniProt P37231); assay: qHTS assay to identify small molecule agonists of the peroxisome proliferator-activated receptor gamma (PPARg) signaling pathway (AID 743094; active means well fitted activation curve with a large enough effect in the signal ratio in the repeat runs, not every such curve was filed as active; inconclusive means weak or mixed curves, or effect the other way; inactive means no such curve, though single readings can be large or run the other way; the % refers to the signal ratio; further: potency means the concentration at half of the fitted maximal effect)
Peroxisome proliferator-activated receptor gamma (Homo sapiens), sequence (P37231 whole entry, looked up): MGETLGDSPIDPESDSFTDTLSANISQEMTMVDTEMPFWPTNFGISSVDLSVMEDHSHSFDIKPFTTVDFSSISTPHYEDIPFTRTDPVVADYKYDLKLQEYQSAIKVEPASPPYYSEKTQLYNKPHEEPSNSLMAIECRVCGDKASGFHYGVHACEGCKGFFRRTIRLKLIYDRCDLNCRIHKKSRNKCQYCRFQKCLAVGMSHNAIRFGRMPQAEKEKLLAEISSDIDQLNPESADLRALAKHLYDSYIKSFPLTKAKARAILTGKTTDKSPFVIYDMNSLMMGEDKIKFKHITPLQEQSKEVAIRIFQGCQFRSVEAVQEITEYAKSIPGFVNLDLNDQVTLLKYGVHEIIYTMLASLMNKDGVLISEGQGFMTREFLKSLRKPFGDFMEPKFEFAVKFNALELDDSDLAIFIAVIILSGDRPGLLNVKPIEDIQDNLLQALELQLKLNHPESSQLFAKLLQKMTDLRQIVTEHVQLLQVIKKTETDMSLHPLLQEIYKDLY
In short: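 Stably transfected HEK293H cells (GeneBLAzer PPARg UAS-bla) were incubated with test substances for 17 h at 37C after a 5 h pre-incubation; beta-lactamase activity was then detected by FRET substrate fluorescence.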

[13] = molecular target: Peroxisome proliferator-activated receptor gamma (Homo sapiens) (UniProt P37231); assay: qHTS assay to identify small molecule antagonists of the peroxisome proliferator-activated receptor gamma (PPARg) signaling pathway (AID 743191; calls by dose curve; further: nearly all actives have a fitted effect of over 30% in size; further: potency means the concentration at half of the fitted maximal effect)
In short: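 GeneBLAzer PPARg UAS-bla HEK293H cells carrying a UAS-driven beta-lactamase reporter were plated at 3000 cells/well, preincubated 5 h at 37C, then given compound for 17 h at 37C; LiveBLAzer B/G FRET substrate was read after 1 h at room temperature.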

[14] = qHTS assay to identify small molecule antagonists of the peroxisome proliferator-activated receptor gamma (PPARg) signaling pathway - cell viability counter screen (AID 743194); further: nearly all actives have a fitted effect of over 55% in size
In short: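 PPARg-UAS-bla HEK293H cells were plated, rested 5 h at 37 C, then treated with compounds plus rosiglitazone (50 nM final) for 17 h at 37 C; viability was then read by CellTiter-Glo luminescence after 30 min at room temperature.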

[15] = qHTS assay for small molecule agonists of the antioxidant response element (ARE) signaling pathway - cell viability counter screen (AID 743203; calls by dose curve; further: nearly all actives have a fitted effect of over 55% in size; further: potency means the concentration at half of the fitted maximal effect)
In short: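 Cells (ARE-bla HepG2, 2,000/well) receive DMSO-dissolved compounds after a 5 hrs rest. Plates incubate 16 hrs at 37C/5% CO2. CellTiter-Glo luminescence is then recorded after 30 min at room temperature.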

[16] = qHTS assay for small molecule activators of the heat shock response signaling pathway - cell viability counter screen (AID 743209); further: nearly all actives have a fitted effect of over 50% in size
In short: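 Quantitative HTS format, Tox21 10K library. HeLa cells carrying an HSE-driven beta-lactamase reporter were treated 5 h at 37 C, then assessed for viability by CellTiter-Glo luminescence.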

[17] = qHTS assay for small molecule activators of the heat shock response signaling pathway (AID 743210; active means well fitted activation curve with a large enough effect in the signal ratio in the repeat runs, with a control signal flat, not every such curve was filed as active; inconclusive means weak or mixed curves; the % refers to the signal ratio;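 further: HeLa cells with beta-lactamase reporter driven by heat shock elements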)
In short: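 Reporter gene assay: HeLa cells stably bearing an HSE-bla construct, compound treatment 5 h at 37 C, LiveBLAzer substrate 2.5 h at RT, fluorescence intensity.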

[18] = qHTS assay to identify small molecule antagonists of the thyroid receptor (TR) signaling pathway (AID 743065)
In short: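 GH3.TRE-Luc rat pituitary cells carrying two TR response elements driving luciferase were plated for 4 h, given compound plus 1 nM T3 (final), and incubated 23.5 h at 37 C. ONE-Glo luminescence measured reporter inhibition; CellTiter-Fluor fluorescence tracked cytotoxicity.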

[19] = qHTS assay for small molecule agonists of the antioxidant response element (ARE) signaling pathway (AID 743202; active means well fitted activation curve with a large enough effect in the signal ratio in the repeat runs, not every such curve was filed as active; inconclusive means weak or mixed curves, or effect the other way; inactive means no such curve, though single readings can be large or run the other way; the % refers to the signal ratio; further: potency means the concentration at half of the fitted maximal effect)
In short: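 Compounds delivered in DMSO to ARE-bla HepG2 cells (2,000 cells/well, pre-incubated 5 h) and left 16 h at 37 C. LiveBLAzer B/G FRET substrate then added for 2 h at RT before fluorescence reading.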

Compound	Potency [1]	outcome [2]	Potency [3]	Potency [4]	Potency [5]	Potency [6]	Potency [7]	Potency [8]	Potency (Aromatase (Homo sapiens))	Potency [9]	Potency [10]	Potency [11]	Potency [12]	Potency [13]	Potency [14]	Potency [15]	Potency [16]	Potency [17]	Potency [18]	Potency [19]
C[Si](NC1CCCCC1)(NC1CCCCC1)NC1CCCCC1	inactive	inactive	inactive	inactive	inactive	inactive	inactive	inactive	inactive	inactive	inactive	inactive	inactive	inactive	inactive	inactive	inactive	inactive		
COc1ccc(C(=O)c2cccc(O)c2)c(OC)c1	inactive	inactive	inactive	inactive	24.5 µM [activator] (active)	6.84 µM (active)		inactive	inactive		17.2 µM (active)	inactive	inactive		inactive	inactive	inactive	inactive		
O=C(CCCN1CCN(c2ccc(F)cc2)CC1)NC1c2ccccc2CSc2ccccc21 (stereo not drawn)	10.6 µM (active)		21.3 µM [inconclusive] (active)	inactive	inactive	inactive	inactive											inactive	10.6 µM (active)	
CCOc1cc(N)c(Cl)cc1C(=O)NCC1CN(Cc2ccc(F)cc2)CCO1 (stereo not drawn)	inactive	inactive	inactive	inactive	inactive	inactive		inactive	inactive	inactive	0.266 µM (active)	inactive			inactive	inactive		inactive		
COc1cc2c(N3CCN(C(=O)Nc4ccc(OC(C)C)cc4)CC3)ncnc2cc1OCCCN1CCCCC1	11.9 µM (active)		inactive	inactive		inactive			inactive	inactive		23.7 µM (active)	inactive	inactive	inactive	inactive	inactive	inactive	13.3 µM (active)	
CCCCC1C(=O)N(c2ccccc2)N(c2ccc(O)cc2)C1=O (stereo not drawn)	3.59 µM (active)			inactive				inactive	inactive			inactive			inactive	inactive			3.2 µM (active)	29.8 µM (active)
CCCCCCCCCCOS(=O)(=O)O	inactive	inactive	inactive	inactive	inactive	inactive		inactive	inactive	inactive	inactive	inactive			inactive	inactive	inactive	inactive		
CSc1ccc(Oc2ccc(S(N)(=O)=O)cc2CN(C)C)cc1C	54.5 µM (active)				inactive			inactive		inactive	inactive	inactive	inactive		inactive	inactive	inactive	inactive	27.3 µM (active)	
COc1cc2ncnc(Nc3ccc(F)c(Cl)c3)c2cc1OCCCN1CCOCC1	10.6 µM (active)		16.9 µM [inhibitor] (active)	inactive	inactive				inactive			inactive	inactive		inactive		inactive	inactive	10.6 µM (active)	
O=c1[nH]c2ccc(S(=O)CCN3CCC(Cc4ccc(F)cc4)CC3)cc2o1 (stereo not drawn)	inactive	inactive	inactive	inactive	inactive	12.2 µM (active)			inactive	inactive	inactive	inactive			inactive	inactive	inactive	inactive		
NC(=O)N(O)[C@@H]1C=C[C@H](Oc2cccc(Oc3ccc(F)cc3)c2)C1	inactive		inactive	inactive	inactive	13.7 µM (active)		inactive		inactive	inactive		inactive		inactive	inactive	inactive	inactive	68.6 µM (active)	17.2 µM (active)
O=C(N[C@@H](c1ccccc1)[C@@H]1CCCCN1)c1cccc(C(F)(F)F)c1Cl	24.3 µM (active)			inactive	inactive				38.6 µM (active)		inactive	24.3 µM (active)				21.7 µM (active)	inactive	inactive	27.3 µM (active)	
Cc1nc2ccccn2c(=O)c1CCN1CCC(C(=O)c2ccc(F)cc2)CC1	inactive	inactive	inactive	inactive	inactive	inactive		inactive	inactive	inactive		inactive	inactive	inactive	inactive	inactive	inactive	inactive		
COc1cc2c(cc1OC)-c1cc(=Nc3c(C)cc(C)cc3C)n(C)c(=O)n1CC2	21.1 µM (active)				inactive				26.6 µM (active)	26.6 µM (active)	1.33 µM (active)	29.8 µM (active)		13.3 µM (active)			inactive		18.8 µM (active)	
CC[C@H](NC(=O)c1cc(F)ccc1NS(=O)(=O)c1cccc2cccnc12)c1ccccc1	inactive	inactive		inactive	inactive	inactive		inactive	inactive	inactive	inactive	inactive			inactive	inactive	inactive	inactive		
CCCc1c(OCCCOc2ccc(OCC(=O)O)cc2)ccc(C(C)=O)c1O	inactive	inactive		inactive	inactive	inactive		inactive		inactive	inactive	inactive	0.275 µM (active)		inactive	inactive		inactive		inactive
